# Values joined by “and” are separate entries in the source; they are usually repeats but may differ in a detail not shown here. Equal values may be shown once. In all, about 5,500 compounds went through this assay and about 2,000 (36%) were called active. Inconclusive results (about 18%) are left out. The list shows a part of the results. Values without a mark were called inactive. Cut-off read from the data, not from the text of the source: active = normalized growth mostly below about 0.91 (no sharp cut-off); inconclusive = no clear call, values can overlap the other calls; inactive = mostly above about 0.92.
# Assay: chemical genetic growth profiling, strain panel (AID 1159580);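 note: tested at 20 µM; growth read once vehicle control cultures reached saturation at 30 °C; 1 = growth at the plate median or of vehicle wells; lower values mean less growth of the strain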
# Settings: S. cerevisiae deletion strains, growth OD
smiles,measurement,setting,value
C=C(C)[C@H]1Cc2c(ccc3c2O[C@@H]2COc4cc(OC)c(OC)cc4[C@@H]2C3=O)O1,normalized growth,"locus YAL013W, strain DEP1, stronger effect = lower value",1.01
same,normalized growth,"locus YAL021C, strain ccr4, stronger effect = lower value",0.993
same,normalized growth,"locus YAL026C, strain drs2, stronger effect = lower value",0.962
same,normalized growth,"locus YAL030W, strain snc1, stronger effect = lower value",0.982
same,normalized growth,"locus YBL061C, strain skt5, stronger effect = lower value",0.994
same,normalized growth,"locus YBR009C, strain hhf1, stronger effect = lower value",0.892 (active)
same,normalized growth,"locus YBR021W, strain FUR4, stronger effect = lower value",0.975
same,normalized growth,"locus YBR023C, strain chs3, stronger effect = lower value",0.962
same,normalized growth,"locus YBR171W, strain sec66, stronger effect = lower value",0.979
same,normalized growth,"locus YBR229C, strain ROT2, stronger effect = lower value",1.01
same,normalized growth,"locus YBR231C, strain swc5, stronger effect = lower value",1
same,normalized growth,"locus YBR279W, strain paf1, stronger effect = lower value",1.06
same,normalized growth,"locus YCL011C, strain gbp2, stronger effect = lower value",0.936
same,normalized growth,"locus YCL016C, strain dcc1, stronger effect = lower value",0.926
same,normalized growth,"locus YCL029C, strain bik1, stronger effect = lower value",1.03
same,normalized growth,"locus YCL061C, strain MRC1, stronger effect = lower value",1
same,normalized growth,"locus YCL069W, strain vba3, stronger effect = lower value",0.997
same,normalized growth,"locus YCR088W, strain abp1, stronger effect = lower value",1.03
same,normalized growth,"locus YDL005C, strain med2, stronger effect = lower value",0.99
same,normalized growth,"locus YDL035C, strain GPR1, stronger effect = lower value",0.956
same,normalized growth,"locus YDL040C, strain nat1, stronger effect = lower value",0.986
same,normalized growth,"locus YDL074C, strain BRE1, stronger effect = lower value",0.926
same,normalized growth,"locus YDL101C, strain DUN1, stronger effect = lower value",0.992
same,normalized growth,"locus YDL185W, strain tfp1, stronger effect = lower value",1.02
same,normalized growth,"locus YDL192W, strain arf1, stronger effect = lower value",1.02
same,normalized growth,"locus YDR001C, strain nth1, stronger effect = lower value",1.01
same,normalized growth,"locus YDR069C, strain doa4, stronger effect = lower value",0.991
same,normalized growth,"locus YDR101C, strain arx1, stronger effect = lower value",1
same,normalized growth,"locus YDR137W, strain rgp1, stronger effect = lower value",0.853
same,normalized growth,"locus YDR159W, strain sac3, stronger effect = lower value",0.984
same,normalized growth,"locus YDR162C, strain NBP2, stronger effect = lower value",0.966
same,normalized growth,"locus YDR195W, strain ref2",1.13
same,normalized growth,"locus YDR297W, strain sur2, stronger effect = lower value",0.966
same,normalized growth,"locus YDR318W, strain mcm21, stronger effect = lower value",1
same,normalized growth,"locus YDR334W, strain swr1, stronger effect = lower value",1.04
same,normalized growth,"locus YDR335W, strain msn5, stronger effect = lower value",1
same,normalized growth,"locus YDR388W, stronger effect = lower value",1.01
same,normalized growth,"locus YDR392W, strain spt3, stronger effect = lower value",0.762
same,normalized growth,"locus YDR502C, strain sam2, stronger effect = lower value",1
same,normalized growth,"locus YEL003W, strain gim4, stronger effect = lower value",0.981
same,normalized growth,"locus YEL037C, strain rad23, stronger effect = lower value",1.02
same,normalized growth,"locus YEL061C, strain CIN8 (second series), stronger effect = lower value",1.03
same,normalized growth,"locus YEL061C, strain CIN8, stronger effect = lower value",1
same,normalized growth,"locus YER015W, strain faa2, stronger effect = lower value",0.982
same,normalized growth,"locus YER016W, strain bim1, stronger effect = lower value",0.986
same,normalized growth,"locus YER110C, stronger effect = lower value",1.11 [resistant] (active)
same,normalized growth,"locus YER111C, strain swi4, stronger effect = lower value",1.02
same,normalized growth,"locus YER155C, strain BEM2 (second series), stronger effect = lower value",1.07
same,normalized growth,"locus YER155C, strain BEM2, stronger effect = lower value",1
same,normalized growth,"locus YER167W, strain BCK2, stronger effect = lower value",0.966
same,normalized growth,"locus YFR010W, strain ubp6, stronger effect = lower value",1.01
same,normalized growth,"locus YGL078C, strain dbp3, stronger effect = lower value",1.01
same,normalized growth,"locus YGL086W, strain mad1, stronger effect = lower value",0.993
same,normalized growth,"locus YGL167C, strain pmr1, stronger effect = lower value",0.97
same,normalized growth,"locus YGL173C, strain kem1, stronger effect = lower value",0.98
same,normalized growth,"locus YGL227W, strain vid30, stronger effect = lower value",1.01
same,normalized growth,"locus YGL240W, strain doc1, stronger effect = lower value",0.999
same,normalized growth,"locus YGL248W, strain PDE1, stronger effect = lower value",0.993
same,normalized growth,"locus YGL253W, strain hxk2, stronger effect = lower value",0.964
same,normalized growth,"locus YGR135W, strain pre9, stronger effect = lower value",0.996
same,normalized growth,"locus YGR229C, strain SMI1, stronger effect = lower value",0.924
same,normalized growth,"locus YGR252W, strain gcn5, stronger effect = lower value",0.914
same,normalized growth,"locus YHR013C, strain ard1, stronger effect = lower value",1
same,normalized growth,"locus YHR027C, strain rpn1, stronger effect = lower value",0.975
same,normalized growth,"locus YHR030C, strain SLT2, stronger effect = lower value",1.01 and 0.915
same,normalized growth,"locus YHR079C, strain IRE1 (second series), stronger effect = lower value",1.02
same,normalized growth,"locus YHR079C, strain IRE1, stronger effect = lower value",0.95
same,normalized growth,"locus YHR094C, strain hxt1, stronger effect = lower value",1.02
same,normalized growth,"locus YHR129C, strain ARP1, stronger effect = lower value",1.01
same,normalized growth,"locus YHR142W, strain chs7, stronger effect = lower value",0.972
same,normalized growth,"locus YHR200W, strain rpn10, stronger effect = lower value",0.996
same,normalized growth,"locus YIL066C, strain RNR3, stronger effect = lower value",0.968
same,normalized growth,"locus YIL073C, strain SPO22, stronger effect = lower value",1.04
same,normalized growth,"locus YIL125W, strain kgd1, stronger effect = lower value",1.01
same,normalized growth,"locus YIR030C, strain dcg1, stronger effect = lower value",1.02
same,normalized growth,"locus YJL092W, strain hpr5, stronger effect = lower value",1.01
same,normalized growth,"locus YJL095W, strain BCK1 (second series), stronger effect = lower value",0.967
same,normalized growth,"locus YJL095W, strain BCK1, stronger effect = lower value",0.958 and 0.936
same,normalized growth,"locus YJL115W, strain asf1, stronger effect = lower value",1.02
same,normalized growth,"locus YJL129C, strain trk1, stronger effect = lower value",0.901
same,normalized growth,"locus YJL134W, strain LCB3, stronger effect = lower value",1.01
same,normalized growth,"locus YJL154C, strain vps35, stronger effect = lower value",1
same,normalized growth,"locus YJL164C, strain tpk1, stronger effect = lower value",0.917 (active)
same,normalized growth,"locus YJL166W, strain qcr8, stronger effect = lower value",0.932
same,normalized growth,"locus YJL168C, strain set2, stronger effect = lower value",1.04
same,normalized growth,"locus YJL187C, strain SWE1 (second series), stronger effect = lower value",0.982
same,normalized growth,"locus YJL187C, strain SWE1, stronger effect = lower value",0.993
same,normalized growth,"locus YJR043C, strain POL32, stronger effect = lower value",0.973
same,normalized growth,"locus YJR066W, strain TOR1, stronger effect = lower value",0.851
same,normalized growth,"locus YJR075W, strain HOC1, stronger effect = lower value",0.983
same,normalized growth,"locus YKL009W, strain mrt4, stronger effect = lower value",1.03
same,normalized growth,"locus YKL068W, stronger effect = lower value",1
same,normalized growth,"locus YKL085W, strain MDH1 (second series), stronger effect = lower value",1
same,normalized growth,"locus YKL085W, strain MDH1, stronger effect = lower value",1
same,normalized growth,"locus YKL160W, strain elf1, stronger effect = lower value",0.95
same,normalized growth,"locus YKL190W, strain CNB1, stronger effect = lower value",1
same,normalized growth,"locus YKR001C, strain vps1, stronger effect = lower value",0.947
same,normalized growth,"locus YKR026C, strain gcn3, stronger effect = lower value",1
same,normalized growth,"locus YKR091W, strain srl3, stronger effect = lower value",0.991
same,normalized growth,"locus YLL001W, strain dnm1, stronger effect = lower value",0.983
same,normalized growth,"locus YLL026W, stronger effect = lower value",0.976
same,normalized growth,"locus YLL041C, strain sdh2, stronger effect = lower value",0.99
same,normalized growth,"locus YLR027C, strain aat2, stronger effect = lower value",0.978
same,normalized growth,"locus YLR039C, strain RIC1, stronger effect = lower value",0.936
same,normalized growth,"locus YLR058C, strain SHM2, stronger effect = lower value",1.01
same,normalized growth,"locus YLR102C, strain apc9, stronger effect = lower value",1.02
same,normalized growth,"locus YLR113W, strain HOG1, stronger effect = lower value",0.968
same,normalized growth,"locus YLR221C, strain rsa3, stronger effect = lower value",0.921
same,normalized growth,"locus YLR258W, strain gsy2, stronger effect = lower value",0.958
same,normalized growth,"locus YLR262C, strain YPT6 (second series), stronger effect = lower value",0.83 (active)
same,normalized growth,"locus YLR262C, strain YPT6, stronger effect = lower value",0.99
same,normalized growth,"locus YLR268W, strain sec22, stronger effect = lower value",0.978
same,normalized growth,"locus YLR320W, strain mms22, stronger effect = lower value",0.891
same,normalized growth,"locus YLR330W, strain CHS5, stronger effect = lower value",1.02
same,normalized growth,"locus YLR342W, strain FKS1 (second series), stronger effect = lower value",1.02
same,normalized growth,"locus YLR342W, strain FKS1, stronger effect = lower value",1.01
same,normalized growth,"locus YLR357W, strain rsc2, stronger effect = lower value",1.09
same,normalized growth,"locus YLR370C, strain arc18, stronger effect = lower value",0.975
same,normalized growth,"locus YLR371W, strain rom2, stronger effect = lower value",1.02
same,normalized growth,"locus YLR384C, strain iki3, stronger effect = lower value",1.03
same,normalized growth,"locus YLR418C, strain cdc73, stronger effect = lower value",0.917
same,normalized growth,"locus YML016C, strain PPZ1, stronger effect = lower value",1.01
same,normalized growth,"locus YML032C, strain rad52, stronger effect = lower value",1.01
same,normalized growth,"locus YML120C, strain ndi1, stronger effect = lower value",0.95
same,normalized growth,"locus YML124C, strain tub3, stronger effect = lower value",1.01
same,normalized growth,"locus YMR058W, strain fet3, stronger effect = lower value",0.994
same,normalized growth,"locus YMR078C, strain ctf18, stronger effect = lower value",1.01
same,normalized growth,"locus YMR125W, strain sto1, stronger effect = lower value",1.05
same,normalized growth,"locus YMR129W, stronger effect = lower value",1
same,normalized growth,"locus YMR205C, strain PFK2, stronger effect = lower value",0.929
same,normalized growth,"locus YMR223W, strain ubp8, stronger effect = lower value",1
same,normalized growth,"locus YMR231W, strain pep5, stronger effect = lower value",0.983
same,normalized growth,"locus YMR307W, strain GAS1, stronger effect = lower value",1
same,normalized growth,"locus YNL067W, strain RPL9B, stronger effect = lower value",0.987
same,normalized growth,"locus YNL071W, strain lat1, stronger effect = lower value",0.894 (active)
same,normalized growth,"locus YNL128W, strain TEP1, stronger effect = lower value",0.995
same,normalized growth,"locus YNL183C, strain NPR1, stronger effect = lower value",0.886
same,normalized growth,"locus YNL209W, strain ssb2, stronger effect = lower value",0.979
same,normalized growth,"locus YNL233W, strain BNI4, stronger effect = lower value",0.976
same,normalized growth,"locus YNL248C, strain rpa49, stronger effect = lower value",1.06
same,normalized growth,"locus YNL250W, strain rad50, stronger effect = lower value",1.02
same,normalized growth,"locus YNL271C, strain bni1, stronger effect = lower value",1.02
same,normalized growth,"locus YNL298W, strain CLA4, stronger effect = lower value",1.01
same,normalized growth,"locus YNL307C, strain MCK1, stronger effect = lower value",0.962
same,normalized growth,"locus YNL322C, strain KRE1 (second series), stronger effect = lower value",0.991
same,normalized growth,"locus YNL322C, strain KRE1, stronger effect = lower value",1
same,normalized growth,"locus YNR049C, strain mso1, stronger effect = lower value",1.01
same,normalized growth,"locus YNR052C, strain pop2, stronger effect = lower value",1.01
same,normalized growth,"locus YOL006C, strain TOP1, stronger effect = lower value",0.944
same,normalized growth,"locus YOL012C, strain htz1",0.818
same,normalized growth,"locus YOL147C, strain pex11, stronger effect = lower value",1.03
same,normalized growth,"locus YOR001W, strain rrp6, stronger effect = lower value",0.967
same,normalized growth,"locus YOR061W, strain CKA2, stronger effect = lower value",1
same,normalized growth,"locus YOR069W, strain VPS5, stronger effect = lower value",1
same,normalized growth,"locus YOR070C, strain gyp1, stronger effect = lower value",0.961
same,normalized growth,"locus YOR080W, strain dia2, stronger effect = lower value",0.994
same,normalized growth,"locus YOR083W, strain WHI5, stronger effect = lower value",0.969
same,normalized growth,"locus YOR106W, strain vam3, stronger effect = lower value",0.974
same,normalized growth,"locus YOR136W, strain idh2, stronger effect = lower value",1.01
same,normalized growth,"locus YOR144C, strain elg1, stronger effect = lower value",1
same,normalized growth,"locus YOR184W, strain ser1, stronger effect = lower value",0.952
same,normalized growth,"locus YOR231W, strain MKK1, stronger effect = lower value",0.94
same,normalized growth,"locus YOR265W, strain rbl2, stronger effect = lower value",0.973
same,normalized growth,"locus YOR270C, strain vph1, stronger effect = lower value",0.853
same,normalized growth,"locus YOR290C, strain snf2, stronger effect = lower value",0.985
same,normalized growth,"locus YOR316C, strain cot1, stronger effect = lower value",1.01
same,normalized growth,"locus YPL051W, strain arl3, stronger effect = lower value",0.963
same,normalized growth,"locus YPL055C, strain LGE1, stronger effect = lower value",0.942
same,normalized growth,"locus YPL078C, strain atp4, stronger effect = lower value",1.03
same,normalized growth,"locus YPL106C, strain sse1, stronger effect = lower value",0.977
same,normalized growth,"locus YPL240C, strain hsp82, stronger effect = lower value",0.975
same,normalized growth,"locus YPL241C, strain CIN2, stronger effect = lower value",1.01
same,normalized growth,"locus YPL256C, strain CLN2, stronger effect = lower value",0.942
same,normalized growth,"locus YPR119W, strain clb2, stronger effect = lower value",1.01
same,normalized growth,"locus YPR141C, strain kar3, stronger effect = lower value",1.04
same,normalized growth,"locus YPR163C, strain tif3, stronger effect = lower value",0.933
same,normalized growth,"locus YPR167C, strain met16, stronger effect = lower value",1
same,normalized growth,"strain wtn01, stronger effect = lower value",1.03

# From PubChem BioAssay AID1159580 (chemical genetic matrix, 2015)
